Data as given in paper PMC5540273 (PLoS ONE, 2017).
Values joined by “and” are separate entries in the source; they are usually repeats but may differ in a detail not shown here. Identical values can stand only once. Like-named read-outs stand apart in the source and are kept apart here.

Experiments:
ANKK1 = conditions: n = 1
ARK5 = test system: T1, ARK5; conditions: n = 1
T1 construct: gene NUAK1

ASK1 = test system: T2, ASK1; conditions: n = 1
T2 construct: gene MAP3K5

ASK2 = test system: T3, ASK2; conditions: n = 1
T3 construct: gene MAP3K6

AURKA = conditions: n = 1
AURKB = conditions: n = 1
AURKC = conditions: n = 1
AXL = conditions: n = 1
BIKE = test system: T4, BIKE; conditions: n = 1
T4 construct: gene BMP2K

BLK = conditions: n = 1
BMPR1A = conditions: n = 1
BMPR1B = conditions: concentration: 1 μM, replicates: in singlicate; n = 1
BMPR2 = conditions: n = 1
BMX = conditions: n = 1
BRAF = conditions: n = 1
BRK = test system: T5, BRK; conditions: n = 1
T5 construct: gene PTK6

BRSK1 = conditions: n = 1
BRSK2 = conditions: n = 1
BTK = conditions: concentration: 1 μM, replicates: in singlicate; n = 1
BUB1 = conditions: n = 1
[1] = concentration: 1 μM, replicates: in singlicate
[2] = concentration: 1 μM,replicates: in singlicate, 1 µM
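Further: KINOMEscan kinase panel screen.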

Cl.NC(=O)c1cccc(Nc2nccc(Nc3ccc(Oc4cccc(Cl)c4)c(Cl)c3)n2)c1 [GW659008]
%Inh (ANKK1; [1]): 0% | %Inh (ARK5; [1]): 0% | %Inh (ASK1; [1]): 0% | %Inh (ASK2; [1]): 0% | %Inh (AURKA; [1]): 6% | %Inh (AURKB; [1]): 49% | %Inh (AURKC; [1]): 21% | %Inh (AXL; [1]): 12% | %Inh (BIKE; [1]): 33% | %Inh (BLK; [1]): 84% | %Inh (BMPR1A; [1]): 0% | %Inh (BMPR1B): 0% | %Inh (BMPR2; [1]): 3% | %Inh (BMX; [1]): 14% | %Inh (BRAF; [1]): 0% | %Inh (BRK; [1]): 69% | %Inh (BRSK1; [1]): 0% | %Inh (BRSK2; [1]): 0% | %Inh (BTK): 0% | %Inh (BUB1; [1]): 36%

CSc1nn2c(=O)cc(N3CCOCC3)nc2n1Cc1cccc(C(F)(F)F)c1C [GSK2363608]
%Inh (ANKK1; [2]): 0% and 10% | %Inh (ARK5; [2]): 13% and 8% | %Inh (ASK1; [2]): 14% and 0% | %Inh (ASK2; [2]): 86% and 7% | %Inh (AURKA; [2]): 0% and 1% | %Inh (AURKB; [2]): 0% and 29% | %Inh (AURKC; [2]): 24% and 0% | %Inh (AXL; [2]): 3% and 4% | %Inh (BIKE; [2]): 20% and 0% | %Inh (BLK; [2]): 8% and 9% | %Inh (BMPR1A; [2]): 17% and 0% | %Inh (BMPR1B): 0% | %Inh (BMPR2; [2]): 22% and 0% | %Inh (BMX; [2]): 8% and 0% | %Inh (BRAF; [2]): 0% and 5% | %Inh (BRK; [2]): 0% and 10% | %Inh (BRSK1; [2]): 7% and 4% | %Inh (BRSK2; [2]): 4% and 0% | %Inh (BTK): 0% | %Inh (BUB1; [2]): 13% and 0%

COc1cccc(NC(=O)NC2CCN(c3ccnc(Nc4ccc(F)cc4)n3)C2)c1 (stereo not drawn) [GSK1379721]
%Inh (ANKK1; [1]): 4% | %Inh (ARK5; [1]): 9% | %Inh (ASK1; [1]): 8% | %Inh (ASK2; [1]): 4% | %Inh (AURKA; [1]): 21% | %Inh (AURKB; [1]): 0% | %Inh (AURKC; [1]): 8% | %Inh (AXL; [1]): 0% | %Inh (BIKE; [1]): 0% | %Inh (BLK; [1]): 0% | %Inh (BMPR1A; [1]): 0% | %Inh (BMPR1B): 0% | %Inh (BMPR2; [1]): 7% | %Inh (BMX; [1]): 0% | %Inh (BRAF; [1]): 0% | %Inh (BRK; [1]): 0% | %Inh (BRSK1; [1]): 0% | %Inh (BRSK2; [1]): 0% | %Inh (BTK): 0% | %Inh (BUB1; [1]): 10%

COc1ccc(Nc2nccc(NCCNC(=O)Nc3ccccc3F)n2)cc1 [GSK1379901]
%Inh (ANKK1; [1]): 22% | %Inh (ARK5; [1]): 23% | %Inh (ASK1; [1]): 0% | %Inh (ASK2; [1]): 4% | %Inh (AURKA; [1]): 12% | %Inh (AURKB; [1]): 36% | %Inh (AURKC; [1]): 28% | %Inh (AXL; [1]): 0% | %Inh (BIKE; [1]): 12% | %Inh (BLK; [1]): 0% | %Inh (BMPR1A; [1]): 0% | %Inh (BMPR1B): 0% | %Inh (BMPR2; [1]): 6% | %Inh (BMX; [1]): 2% | %Inh (BRAF; [1]): 0% | %Inh (BRK; [1]): 36% | %Inh (BRSK1; [1]): 16% | %Inh (BRSK2; [1]): 0% | %Inh (BTK): 0% | %Inh (BUB1; [1]): 53%

COc1cc2ncnc(Nc3ccc4nc(-c5ccccc5)[nH]c4c3)c2cc1OC.Cl [GW282450]
%Inh (ANKK1; [1]): 16% | %Inh (ARK5; [1]): 0% | %Inh (ASK1; [1]): 0% | %Inh (ASK2; [1]): 0% | %Inh (AURKA; [1]): 99.1% | %Inh (AURKB; [1]): 28% | %Inh (AURKC; [1]): 48% | %Inh (AXL; [1]): 23% | %Inh (BIKE; [1]): 14% | %Inh (BLK; [1]): 26% | %Inh (BMPR1A; [1]): 0% | %Inh (BMPR1B): 0% | %Inh (BMPR2; [1]): 0% | %Inh (BMX; [1]): 10% | %Inh (BRAF; [1]): 0% | %Inh (BRK; [1]): 0% | %Inh (BRSK1; [1]): 0% | %Inh (BRSK2; [1]): 0% | %Inh (BTK): 0% | %Inh (BUB1; [1]): 6%

Cc1cccc(-c2nc(Nc3ccncc3)c3ccccc3n2)n1 [GW855857]
%Inh (ANKK1; [1]): 0% | %Inh (ARK5; [1]): 0% | %Inh (ASK1; [1]): 0% | %Inh (ASK2; [1]): 0% | %Inh (AURKA; [1]): 0% | %Inh (AURKB; [1]): 10% | %Inh (AURKC; [1]): 0% | %Inh (AXL; [1]): 7% | %Inh (BIKE; [1]): 1% | %Inh (BLK; [1]): 1% | %Inh (BMPR1A; [1]): 0% | %Inh (BMPR1B): 29% | %Inh (BMPR2; [1]): 0% | %Inh (BMX; [1]): 6% | %Inh (BRAF; [1]): 0% | %Inh (BRK; [1]): 13% | %Inh (BRSK1; [1]): 0% | %Inh (BRSK2; [1]): 11% | %Inh (BTK): 0% | %Inh (BUB1; [1]): 0%
